Source: PubChem
HSF1 inh = HSF1 inhibitors in luciferase reporter cells, primary screen, cell-based, NIH3T3, luminescence. NIH3T3-HGL HSE-luciferase, MG132-induced, luminescence 8 h; stronger effect = lower value. activity change, negative = inhibition, % at 7.5 µM (by protocol). actives 0.77% (n = 300,000). AID 2098, 2009;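 active = more than half of replicate wells show activity change below -50%, luminescence cut by over half; inconclusive = some wells, but at most half, below -50%; inactive = no replicate well below -50%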;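 note: luciferase reports HSF-1 transcriptional activity via heat shock element; 0% = median of DMSO wells and -100% = zero luminescence signal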
TROY signal inh = inhibitors of TROY-driven NF-kB signaling, primary screen, Q293 LMP1-TROYcd cells, NF-kB luciferase, uHTS | Q293 LMP1-TROYcd NF-kB luciferase reporter, 4 h | actives 0.98% (n = 360,000) | inhibition, % at 10 µM | AID 1347056, 2019;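 active = compounds whose plate-normalised and pattern-corrected inhibition of the luciferase reporter signal at the single screening dose is 50% or more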
LMP1 NFkB inh = EBV LMP1-driven NF-kappaB luciferase reporter inhibitors, primary screen, cell-based, luminescence, single point | LMP1-induced NF-kappaB luciferase reporter cells | inhibition, % at 12.5 µM | actives 0.69% (n = 350,000); in the data active = inhibition above about 41%; inconclusive = no clear call, values can overlap the other calls;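 note: 0% = neutral control wells and 100% = reference inhibitor control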
TWEAK-Fn14 inh = inhibitors of TWEAK-Fn14 signaling, primary screen, luciferase reporter cells, uHTS | AID 1159606, 2016 | inhibition, % at 10 µM | actives 2% (n = 360,000) | TWEAK-stimulated Fn14 reporter cells, luciferase luminescence, 8 h; in the data active = inhibition above about 50%
LGR2 antag = inhibitors of bursicon-induced LGR2 CRE-luciferase signal, primary screen, cell-based, HEK293, CRE-luciferase reporter, bursicon stimulation. bursicon-stimulated, 4 h. inhibition, % at 9.99 µM. actives 0.35% (n = 380,000). AID 720647, 2013. Drosophila bursicon receptor LGR2 (rickets);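 active = drop in luminescence signal, shown as inhibition above about 50% in the replicate tests, limit read from the data, passing the limit was not always enough; inconclusive = probably only some replicates passing the limit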;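 note: agonist challenge used bursicon conditioned medium at about half maximal strength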
HSF1 activator = HSF-1 activators, primary screen, NIH3T3-HGL cells, MG132 stress, luminescence, single point. AID 504408, 2011. actives 1.7% (n = 300,000). NIH3T3-HGL HSF-1 luciferase reporter, 8 h; 100% = twice DMSO control signal. activation, % at 9 µM;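 active = mean replicate activation of at least 50% with a set share of replicates each reaching 50%; inconclusive = only one of those two conditions met; inactive = mean below 50% and too few replicates reaching it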;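 note: 0% = median of the neutral control wells and 100% = twice that signal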
An asterisk follows results filed as active; u = inconclusive; x = no result shown. Sampled rows, rich in hits. Any-hit rate of the full collection: about 3.6%.

SMILES | HSF1 inh | TROY signal inh | LMP1 NFkB inh | TWEAK-Fn14 inh | LGR2 antag | HSF1 activator
CN(C)CCCNc1cc(O)c2ncccc2c1 | x | -33.3 | -4.3 | 6.0 | 96.9* | x
Brc1ccc2ncnc(Nc3cccc4ccccc34)c2c1 | -15.5 | 34.2 | -0.7 | 60.7* | 17.6 | -29.9
Cc1ccc(-c2cn3cccc(C)c3n2)cc1 | 38.0 | -43.6 | -3.6 | 33.1 | 16.3 | 77.9*
C[C@H](CO)N1C[C@H](C)[C@H](CN(C)Cc2ccccc2)OCCCC[C@H](C)Oc2ccc(NC(=O)Nc3ccc(F)cc3)cc2C1=O | x | x | x | x | 12.1 | x
O=C(CC(F)(F)F)N1C[C@@H]2[C@H](c3ccccc31)[C@H](CO)N2CC1CCCCC1 | x | x | x | x | 13.4 | x
O=C(NC1CCN(S(=O)(=O)c2ccccc2C(F)(F)F)CC1)c1ccco1 | 2.3 | 0.0 | -4.8 | 56.2* | -20.3 | 0.6
Oc1ccc2ccccc2c1C=NCc1ccccc1 | x | 8.5 | -13.3 | 10.6 | 18.9 | x
COCC(=O)N1[C@@H](C#N)[C@@H](c2ccccc2C2=CCCC2)[C@@H]1CO | x | x | x | x | 4.0 | x
CC1(C)CC(=O)C2=C(C1)Nc1cc3c(cc1C2c1ccc2c(c1)OCO2)OCO3 (stereo unspecified) | 29.3 | -33.0 | -14.4 | -29.4 | -25.9 | 62.4*
COc1ccc(S(=O)(=O)Nc2ccc3c(c2)C(=O)N([C@H](C)CO)C[C@@H](C)[C@H](CN(C)C)OCCCC[C@@H](C)O3)cc1 | x | x | x | x | -14.5 | x
CC(C)=CCc1cc([C@@H]2COc3c(ccc4c3C=CC(C)(C)O4)C2)c(O)cc1O | 4.1 | 10.1 | 17.2 | 63.4* | 14.4 | 3.1
COc1ccc(-c2nnc3sc(CN4C(=O)c5ccccc5C4=O)nn23)cc1 | -3.3 | 14.4 | 10.5 | 93.3* | x | -15.9
O=c1c2sccc2nc(SCc2ccc([N+](=O)[O-])cc2)n1Cc1ccccn1 | 19.0 | -3.6 | -14.8 | -5.2 | -7.0 | 58.8*
CCCC#Cc1ccc2c(c1)O[C@H](CN(C)Cc1ccccc1)[C@H](C)CN([C@H](C)CO)S2(=O)=O | x | x | x | x | 16.7 | x
CN(C)CCC1(C2=CCCC2)CC/C(=C/c2ccc(Cl)cc2)C1=O (stereo unspecified) | 9.3 | 7.6 | 8.5 | -3.1 | 68.7* | 9.3
CCOc1ccc(-c2cc(C(=O)NN)[nH]n2)cc1 | 28.2 | -49.6 | -6.9 | -8.3 | -11.8 | 42.3
COc1nc(-c2ccccc2)c2cc(Br)ccc2n1 | -68.4* | -19.1 | 2.4 | 11.8 | -25.3 | -75.0
CCC(c1nnnn1CCc1ccccc1)N(Cc1ccco1)Cc1cc2cc(C)cc(C)c2[nH]c1=O (stereo unspecified) | 26.7 | -23.5 | 15.3 | 7.7 | x | 58.0*
COc1ccc2ccccc2c1C1CC(=O)N2CN(Cc3ccco3)CSC2=C1C#N (stereo unspecified) | 13.1 | -1.5 | 4.9 | -1.6 | 19.2 | 1.1
CNC[C@@H]1Oc2cc(C#CC(C)(C)O)ccc2S(=O)(=O)N([C@H](C)CO)C[C@H]1C | x | x | x | x | 16.3 | x
O=C1S/C(=C\c2ccc(O)c([N+](=O)[O-])c2)C(=O)N1c1ccccc1Cl | 11.4 | 53.5* | -3.6 | 21.8 | 0.1 | 10.3
CCn1c(NC(=O)c2ccc(F)cc2)c2ccccc2nc1=O | -4.5 | 13.7 | -1.7 | -3.7 | x | 0.8
O=C(Nc1cccc(O)c1)c1noc2c1CCc1ccccc1-2 | 6.1 | 45.8 | 0.8 | 71.8* | x | 15.3
COc1ccc(C(=O)Nn2c(SCc3ccc([N+](=O)[O-])cc3)nc3ccccc3c2=O)cc1 | u | 76.1* | 3.3 | 72.6* | x | -59.8
O=C(O)c1ccc(N/N=C/C=C/c2ccccc2)cc1 | 11.9 | -50.6 | -28.7 | 63.1* | -42.5 | 8.0
SMILES | HSF1 inh | TROY signal inh | LMP1 NFkB inh | TWEAK-Fn14 inh | LGR2 antag | HSF1 activator
O=C(C[C@H]1CC[C@H]2[C@@H](COC[C@H](O)CN2S(=O)(=O)c2ccccc2)O1)N1CCOCC1 | x | x | x | x | -5.9 | x
Cc1ccc(-n2ncc(Br)c(Br)c2=O)cc1 | -84.6* | 68.7* | 18.6 | 78.3* | x | -85.5
O=C(C[C@H]1CC[C@H](NC(=O)CN2CCOCC2)[C@H](CO)O1)NCc1cccc(F)c1 | x | x | x | x | -1.5 | x
COC(=O)C[C@@H]1C[C@H]2c3cc(NC(=O)CC4CC4)ccc3O[C@H]2[C@H](CO)O1 | x | x | x | x | 11.3 | x
COC(=O)N(C)c1nc2ccccc2s1 | 4.3 | -22.9 | -5.1 | -16.4 | -20.9 | 13.1
O=C(O)c1cn(-c2ccccc2)nc1C(=O)O | -5.7 | -8.1 | -8.7 | -16.1 | 2.7 | -6.3
CCc1ccc(NC(=O)c2noc3c2CCC3)cc1 | 9.9 | 28.3 | 0.5 | 72.7* | x | 41.1
O=C(C1=C[C@H](c2ccc(Br)cc2)C[C@H](OCCCCO)O1)N1CCN(Cc2ccc3c(c2)OCO3)CC1 | -53.7* | 4.1 | 7.8 | -8.0 | x | -62.2
COc1ccc(N2CCN(C(=S)NC(C)c3ccccc3)CC2)cc1 (stereo unspecified) | -0.7 | -1.7 | -5.9 | -16.5 | -7.4 | 2.2
CC(=NNC(=S)N1CCN(c2ccccn2)CC1)c1ccccn1 | x | -4.1 | 0.3 | -4.0 | -16.9 | x
C[C@H]1CCCCO[C@@H](CN(C)Cc2ccncc2)[C@@H](C)CN([C@@H](C)CO)C(=O)c2cc(NS(=O)(=O)c3ccc(F)cc3)ccc2O1 | x | x | x | x | 10.0 | x
COCCNC(=S)N(CCc1c(C)[nH]c2ccc(OC)cc12)Cc1cccnc1 | -3.9 | 13.7 | 42.0* | -11.6 | -0.2 | -8.9
C[C@H]1CN([C@@H](C)CO)C(=O)Cc2cc(NC(=O)Cn3cnnn3)ccc2O[C@@H]1CN(C)CC1CCCCC1 | x | x | x | x | -5.5 | x
CCC(=O)N[C@H]1C=C[C@@H](CC(=O)NCc2ccccc2F)O[C@@H]1CO | x | x | x | x | -25.6 | x
COc1ccc(-c2nc(C#N)c(NCCc3ccccc3)o2)cc1OC | 51.2 | -27.8 | -5.3 | -27.8 | x | 79.6*
C[C@@H]1CN([C@@H](C)CO)S(=O)(=O)c2ccc(C3=CCCC3)cc2O[C@H]1CN(C)S(=O)(=O)c1ccc(F)cc1 | x | x | x | x | 29.0 | x
COc1ccc(-n2nnnc2S(=O)(=O)Cc2ccc(C(=O)O)cc2)cc1 | 90.4 | 19.6 | 26.6 | -7.4 | x | 94.5*
CC(C)C#Cc1ccc([C@@H]2[C@@H](CO)N3C(=O)CN(C(=O)c4ccc5c(c4)OCO5)C[C@H]23)cc1 | x | x | x | x | -8.4 | x
CCCCCC(=O)N1CCN(c2ccc(C(C)=O)cc2F)CC1 | -0.8 | -1.5 | 76.5* | -3.0 | -8.1 | -3.0
COc1cccc(Cn2c(NCc3ccco3)nc3c2c(=O)n(C)c(=O)n3C)c1 | -3.7 | x | x | x | x | 2.9
